The list is not random: actives were taken first. Their share in the collection is about 6.5%.
LASV entry inh – qHTS for Inhibitors of binding or entry into cells for Lassa Virus; Lassa virus pseudotype entry inhibition, cell reporter; Potency, µM (doses to about 37.9 µM), for inactives: at the highest dose activity change, negative = inhibition, actives largely listed as inhibitors; hit rate 1.2% among 300,000; AID 540256, 2011; calls by dose curve; tested in HEK293 cells; also: potency is read from the fitted curve at half-maximal effect; nearly all actives have a fitted effect of over 50% in size
MARV entry inh – qHTS for inhibitors of binding or entry into cells for Marburg Virus | Marburg virus pseudotyped entry inhibition, cell reporter | Potency, µM (titrated, usually from 37.8 µM), for inactives: top-dose activity change, negative = inhibition, most hits filed as inhibitors | hit rate 1.8% among 300,000; calls by dose curve; tested in HEK293 cells; also: potency is read from the fitted curve at half-maximal effect
FMDV antiviral – High Throughput Screening for Foot and Mouth Disease Virus Antivirals | FMDV antiviral cell-based qHTS | Potency, µM (highest dose often 57.9 µM), for inactives: at the highest dose activity change, negative = inhibition, actives largely listed as inhibitors | hit rate 1.2% among 410,000 | AID 1159524, 2015; calls by dose curve; tested in HEK293T cells; also: read-out not given here; potency is read from the fitted curve at half-maximal effect; nearly all actives have a fitted effect of over 45% in size
HCMV inh – qHTS Assay for inhibitors of the human cytomegalovirus (HCMV); AID 1259415, 2018; activity change, negative = inhibition, % at 57.5 µM; hit rate 4.5% among 410,000; HFF cells, HCMV-luciferase reporter, 72 h; stronger effect = lower value; in the data active = activity change below about -60%; inconclusive = no clear call, values can overlap the other calls; inactive = above about -39%
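Steps: HFFs plated, 16 h 37C; compounds added; HCMV-luciferase added to MOI 1 PFU/cell; 72 h 37C; OneGlo reagent, 5 min room temperature; luminescence read, normalized to controls.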
VACV mCherry inh – qHTS for Stage-Specific Inhibitors of Vaccinia Orthopoxvirus: mCherry Reporter Primary qHTS; Vaccinia virus mCherry reporter infection, fluorescence; Potency, µM (top dose mostly 36.5 µM), inactives show top-dose activity change, negative = inhibition, actives largely listed as inhibitors; hit rate 0.63% among 310,000; AID 720579, 2013; calls by dose curve; tested in A549 cells; also: potency is read from the fitted curve at half-maximal effect; nearly all actives have a fitted effect of over 35% in size
VACV Venus inh – qHTS for Stage-Specific Inhibitors of Vaccinia Orthopoxvirus: Venus Reporter Primary qHTS. Vaccinia virus Venus reporter expression, fluorescence. Potency, µM (doses to about 36.5 µM), for the others: at the highest dose activity change, negative = inhibition, usual class: inhibitors. hit rate 0.46% among 330,000. AID 720580, 2013; calls by dose curve; tested in A549 cells; also: potency is read from the fitted curve at half-maximal effect; nearly all actives have a fitted effect of over 30% in size
Active calls of the source: *; i = inactive; ? = inconclusive; nt = no result given; [ ] = another dose, or the depositor's remark. % is scaled to controls: 0 for no effect and ±100 for the full control effect.

SMILES | LASV entry inh | MARV entry inh | FMDV antiviral | HCMV inh | VACV mCherry inh | VACV Venus inh
CCN(c1cc(C)cc(C)c1)S(=O)(=O)c1nnc(NC(=O)C(C)(C)C)s1 | nt | nt | -29% | -67* | nt | nt
CS(=O)(=O)N(CC(O)Cn1c2ccccc2c2ccccc21)c1ccccc1 (centres undefined) | -13% | ? | ? | 9 | nt | ?
Cc1ccc(NC(=O)c2cc(Cl)ccc2[N+](=O)[O-])cc1C | -2% | 0% | 0% | -73* | ? | 9%
O=C(Nc1ccc2nc(SCC(=O)N3CCOCC3)sc2c1)c1cccc(Br)c1 | -18%[46.1 µM] | ? | 25µM* | -35 | -24% | -26%
Cc1ccc2[nH]c3c(N4CCN(Cc5ccc6c(c5)OCO6)CC4)ncnc3c2c1 | nt | 1% | nt | ? | nt | nt
CCOC(=O)c1c(C)[nH]c(C(=O)C(C)Cl)c1C (centres undefined) | -11% | ? | -14% | 1 | ? | ?
CC(=O)Nc1ccccc1OCC(=O)N(Cc1ccccc1)C(C)C | 3% | ? | ? | -77* | -6% | -25%
Cc1cc(Cl)ccc1OCc1n[nH]c(=S)n1C1CCCCC1 | ? | 23µM* | ? | 4 | nt | nt
Cc1sc2nc(CN3CCOCC3)nc(NS(=O)(=O)c3cc(Cl)ccc3Cl)c2c1C | nt | nt | 17% | -106* | nt | nt
CCN1CCN(Cc2ccc(NC(=O)c3cccc(-c4ccc5nc(NC(=O)C6CC6)sc5n4)c3)cc2C(F)(F)F)CC1 | nt | nt | nt | -99* | nt | nt
CCOC(=O)[C@]12CCC=C1N(Cc1ccc(Cl)cc1Cl)C(=O)[C@H](CC(=O)N1CCC(c3ccccc3)CC1)C2 | nt | nt | -7% | -3 | 13% | -5%
CCOC(=O)N1CCN(Cc2ccc(O)c3ncccc23)CC1 | ? | ? | -13% | -31 | ? | ?
O=C(Nc1ccc2nc(SCC(=O)N3CCOCC3)sc2c1)c1ccc(Cl)cc1 | ? | ? | 20µM* | -74* | ? | ?
O=C(Nc1cccc(F)c1)C1CCN(S(=O)(=O)c2cccc3nonc23)CC1 | 1% | -19%[46.1 µM] | ? | -7 | 15% | -7%
Cc1nc(C)c(C(=O)NNS(=O)(=O)c2ccc3ccccc3c2)s1 | ? | -31% | -27% | -73* | ? | -3%
CN(C)C(CNC(=O)C1CC(=O)N(c2cccc(C(F)(F)F)c2)C1)c1ccccc1 (centres undefined) | nt | nt | 6% | 2 | ? | -21%
COCCn1c(C)cc(C(=O)COc2cccnc2[N+](=O)[O-])c1C | 7%[46.1 µM] | 24%[46.1 µM] | -12% | -84* | i | 2%
COC(=O)C1=C(C(=O)OC)[C@@H]2N(C)c3ccc(OC)cc3[C@@]23C[C@@H](C(=O)OC)N(C(=O)c2ccc(Br)cc2)C3=N1 | nt | nt | ? | 4 | ? | 11µM*
COc1ccc(N2CCN(C(=O)CN=C3NS(=O)(=O)C(c4ccc(C)cc4)=C3C)CC2)cc1 | 25%[14.3 µM] | -10% | -25% | -61* | ? | -30%
COc1cc(-c2nc3cnccn3c2Nc2ccc(C)cc2)ccc1O | ? | -10% | -16% | 84 | ? | -16%
CCc1ccccc1-n1c(N)c(C(=O)OC)c2nc3ccccc3nc21 | -16%[46.1 µM] | ? | -12% | 8 | 4% | 2%
COc1ccc(/C=C/c2ccc3ccccc3[n+]2C)c(OC)c1OC | nt | nt | nt | nt | -27% | ?
O=C(Cn1nc(C(F)(F)F)c2c1CCC2)Nc1ccc(Cl)cc1 | 17%[46.1 µM] | -29%[46.1 µM] | -27% | -33 | ? | -24%
C[C@@H](C(=O)OC1C[C@H]2CC[C@@H](C1)N2C)c1ccc(Br)cc1 (some centres undefined) | nt | nt | 1% | nt | nt | nt
CCOCCCNC(=O)c1ccc(-n2c(=S)[nH]c3ccccc3c2=O)cc1 | -11% | 2%[46.1 µM] | -9% | -39 | -2% | -10%
SMILES | LASV entry inh | MARV entry inh | FMDV antiviral | HCMV inh | VACV mCherry inh | VACV Venus inh
Cc1ccc(OCC(=O)c2cc(C)n(C3CC3)c2C)c([N+](=O)[O-])n1 | -5% | 19% | 23% | -64* | -21% | -7%
Oc1ccc(CN2CCc3ccccc3C2)c2cccnc12 | 2.6µM* | 3.3µM* | -29% | -99* | nt | nt
O=C1C(Cc2ccccc2)NC(=S)N1Cc1ccccc1 (centres undefined) | nt | nt | -7% | -20 | nt | nt
CN1CCN(c2ccnc(-c3ccoc3)n2)CC1 | nt | nt | -7% | nt | nt | nt
O=C(NC1CCCCC1)C1CCC(=O)N(Cc2cccc(C(F)(F)F)c2)C1 (centres undefined) | 0% | -8% | -19% | -61* | -3% | -9%
COc1ccccc1CNC(=O)c1c(N)n(CCCN2CCOCC2)c2nc3ccccc3nc12 | 26%[14.3 µM] | ? | -8% | -30 | 13µM* | ?
O=C(O)C1=CCC(c2ccc(Cl)c(Cl)c2)N(S(=O)(=O)c2ccc(F)cc2)C1c1cccc(F)c1 (centres undefined) | nt | nt | -11% | -19 | i | 3%
O=c1[nH]c(O)c(/C=C2/C=CC(c3cc(Cl)ccc3Cl)=N2)c(=O)[nH]1 | 13µM* | ? | ? | 0 | i | 13%
Cc1ccc2c(c1)CN(CCNC(=O)c1ccc3nc(C)[nH]c3c1)CC(C)O2 (centres undefined) | nt | nt | -5% | nt | -11% | -1%
CCOC(=O)c1nn(-c2ccc(F)cc2)cc1O | -2% | 23%[46.1 µM] | 16% | 18 | -6% | -6%
CN(C)CCNc1nc2sc3c(c2c(=O)n1Cc1ccccc1)CCCCC3 | 8% | 10µM* | -7% | -20 | -9% | -9%
CCOc1ccccc1N(CC(=O)Nc1cc(OC)ccc1OC)S(=O)(=O)c1ccccc1 | nt | nt | -15% | -102* | nt | nt
